# Results from the supplement of paper PMC13094657.
# Counter-ions that a name gives are not always drawn. ± gives the standard deviation of the averaged measurements.
# Test system: MDA-MB-231
# Experiment: cell viability relative to vehicle unstimulated control (fraction); higher = more viable cells
# Settings: pre-treatment time: 18 h then 24 h IFNg/TNF
# 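Further: viability of the cells left after supernatant collection, read with Deep Blue dye added for 4 h, as absorbance at 570 nm minus 600 nm.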
row,Compound,cell viability
1,COc1ccc2c3c1O[C@H]1C[C@@H](O)C=C[C@@]31CCN(C)C2 [Galantamine hydrobromide] (compound dose: 10 uM),1.04
2,C/C=C(/C)C(=O)O[C@H]1C(C)=C[C@]23C(=O)[C@@H](C=C(CO)[C@@H](O)[C@]12O)[C@H]1[C@@H](C[C@H]3C)C1(C)C [Ingenol 3-Angelate] (compound dose: 10 uM),0.958 ± 0.11
3,"CCCCCC(=O)O[C@@H]1[C@@H](C)[C@@]2(O)[C@@H](C=C(CO)C[C@]3(O)C(=O)C(C)=C[C@@H]23)[C@@H]2C(C)(C)[C@]12OC(=O)CCCCC [Phorbol 12, 13-Dihexanoate] (compound dose: 10 uM)",1.05 ± 0.076
4,CC1(C)CC[C@]2(C(=O)O[C@@H]3O[C@H](CO)[C@@H](O)[C@H](O)[C@H]3O)CC[C@]3(C)C(=CC[C@@H]4[C@@]5(C)CC[C@H](O[C@@H]6O[C@H](C(=O)O)[C@@H](O)[C@H](O)[C@H]6O)C(C)(C)[C@@H]5CC[C@]43C)[C@@H]2C1 [Chikusetsusaponin Iva] (compound dose: 10 uM),0.986 ± 0.01
5,C[C@@H]1O[C@@H](O[C@@H]2[C@@H](O)[C@H](O[C@H]3CC[C@]4(C)[C@H]5CC=C6[C@@H]7CC(C)(C)CC[C@]7(C(=O)O[C@@H]7O[C@H](CO)[C@@H](O)[C@H](O)[C@H]7O)CC[C@@]6(C)[C@]5(C)CC[C@H]4C3(C)C)O[C@H](C(=O)O)[C@H]2O)[C@H](O)[C@H](O)[C@H]1O (compound dose: 10 uM),0.941 ± 0.015
6,C=C1C(=O)O[C@H]2C[C@H](C)C(/C=C/C(C)=O)=CC[C@H]12 [Xanthatin] (compound dose: 10 uM),0.66 ± 0.18
7,C=CCC(=NOS(=O)(=O)O)S[C@@H]1O[C@H](CO)[C@@H](O)[C@H](O)[C@H]1O (stereo in doubt) [Sinigrin] (compound dose: 10 uM),0.933 ± 0.014
8,C=C1C(=O)O[C@@H]2CC(C)=C([C@@H](C)CCCOC(C)=O)[C@@H](O)[C@H]12 [Inulicin] (compound dose: 10 uM),0.912 ± 0.096
9,CC1=CC[C@@H](C(C)(C)O)CC1 [(-)-α-terpineol] (compound dose: 10 uM),0.979 ± 0.044
10,C=C(C)[C@@H]1CC=C(C)C(=O)C1 [L(-)-carvone] (compound dose: 10 uM),0.965 ± 0.069
11,CC(=O)O[C@@]12CO[C@@H]1C[C@H](O)[C@@]1(C)C(=O)[C@H](O)C3=C(C)[C@@H](OC(=O)[C@H](O)[C@@H](NC(=O)OC(C)(C)C)c4ccccc4)C[C@@](O)([C@@H](OC(=O)c4ccccc4)[C@H]21)C3(C)C [Docetaxel] (compound dose: 10 uM),0.923 ± 0.067
12,CC1OC(OC2C(CO)OC(OCC3OC(OC(=O)C45CCC(C)(C)CC4C4=CCC6C7(C)CCC(OC8OCC(O)C(O)C8O)C(C)(CO)C7CCC6(C)C4(C)CC5)C(O)C(O)C3O)C(O)C2O)C(O)C(O)C1O (stereo not drawn) [Hederacoside D] (compound dose: 10 uM),0.923 ± 0.067
13,C[C@]1(O)C[C@@H](O)[C@]2(O)C=CO[C@@H](O[C@H]3O[C@H](CO)[C@@H](O)[C@H](O)[C@H]3O)[C@@H]21 [Harpagide] (compound dose: 10 uM),1.02 ± 0.016
14,C=C[C@]1(C)C[C@@H](OC(=O)CO)[C@]2(C)[C@H](C)CC[C@]3(CCC(=O)[C@@H]32)[C@@H](C)[C@@H]1O [Pleuromutilin] (compound dose: 10 uM),1.01 ± 0.057
15,O[C@H]1[C@H]2c3cc4c(cc3CN3CCC(=C[C@@H]1O)[C@H]23)OCO4 [Lycorine chloride] (compound dose: 10 uM),0.582 ± 0.056
16,Cc1cc(O)cc(O[C@@H]2O[C@H](CO)[C@@H](O)[C@H](O)[C@H]2O)c1 [Orcinol glucoside] (compound dose: 10 uM),1.05 ± 0.027
17,C=C1[C@H](OC(C)=O)[C@@H](O)[C@@H](OC(=O)c2cccnc2)C(C)(C)/C=C/[C@H](C)[C@H](OC(C)=O)[C@@]2(O)C[C@@](C)(OC(C)=O)[C@H](OC(=O)c3ccccc3)[C@@H]2[C@H]1OC(C)=O [Jatrophane 5] (compound dose: 10 uM),1.12 ± 0.027
18,C[C@@]12C[C@@]3(O)O[C@@H](O1)[C@]1(COC(=O)c4ccc(O)cc4)[C@@H]3C[C@]12O[C@@H]1O[C@H](CO)[C@@H](O)[C@H](O)[C@H]1O [Oxypaeoniflorin] (compound dose: 10 uM),1.05 ± 0.069
19,C=C(C)[C@@H]1CC[C@]2(C)CC[C@]3(C)[C@H](CC[C@@H]4[C@@]5(C)CCC(=O)C(C)(C)[C@@H]5CC[C@]43C)[C@@H]12 [Lupenone] (compound dose: 10 uM),0.9789 ± 0.0076

row,Compound,cell viability
1,C[C@H]1[C@H](C)CC[C@]2(C(=O)O)CC[C@]3(C)C(=CC[C@@H]4[C@@]5(C)CC[C@H](O)C(C)(C)[C@@H]5CC[C@]43C)[C@H]12 [Ursolic acid] (compound dose: 10 uM),0.973 ± 0.015
2,CC(=O)OC[C@H]1O[C@@H](OC[C@H]2O[C@@H](OC(=O)[C@]34CCC(C)(C)C[C@H]3C3=CC[C@@H]5[C@@]6(C)CC[C@H](O[C@@H]7OC[C@H](O)[C@H](O)[C@H]7O[C@@H]7O[C@H](CO)[C@@H](O)[C@H](O)[C@H]7O)C(C)(C)[C@@H]6CC[C@@]5(C)[C@]3(C)CC4)[C@H](O)[C@@H](O)[C@@H]2O)[C@H](O)[C@@H](O)[C@@H]1O[C@@H]1O[C@@H](C)[C@H](O)[C@@H](O)[C@H]1O [Acanthopanaxoside B] (compound dose: 10 uM),1.095 ± 0.0013
3,CC(=O)OCC1=COC(OC(C)=O)C2C(C)CCC12 (stereo not drawn) [Teucrein] (compound dose: 10 uM),0.889 ± 0.026
4,C[C@H]1O[C@@H](O[C@H]2[C@@H](O)C[C@H](O[C@H]3[C@@H](O)C[C@H](O[C@H]4CC[C@@]5(C)[C@H](CC[C@@H]6[C@@H]5C[C@@H](O)[C@]5(C)[C@@H](C7=CC(=O)OC7)CC[C@]65O)C4)O[C@@H]3C)O[C@@H]2C)C[C@H](O)[C@@H]1O [Digoxin] (compound dose: 10 uM),0.543 ± 0.066
5,C[C@@H]1CC[C@]2(C(=O)O[C@@H]3O[C@H](CO)[C@@H](O)[C@H](O)[C@H]3O)CC[C@]3(C)C(=CC[C@@H]4[C@@]5(C)CC[C@H](O)[C@](C)(C(=O)O)[C@@H]5CC[C@]43C)[C@@H]2[C@]1(C)O [Ilexsaponin A] (compound dose: 10 uM),1.02 ± 0.016
6,CC(C)(O)[C@H]1CC[C@@](C)([C@H]2CC[C@]3(C)[C@@H]2[C@H](O)C[C@@H]2[C@@]4(C)CC[C@H](O)C(C)(C)[C@@H]4[C@@H](O[C@@H]4O[C@H](CO)[C@@H](O)[C@H](O)[C@H]4O)C[C@]23C)O1 [Pseudoginsenoside RT5] (compound dose: 10 uM),0.987 ± 0.016
7,C[C@H](CC[C@@H](O)C(C)(C)O)[C@H]1CC[C@@]2(C)[C@@H]3CC=C4[C@@H](CC[C@H](O)C4(C)C)[C@]3(C)[C@H](O)C[C@]12C [Mogrol] (compound dose: 10 uM),0.939 ± 0.051
8,CC1(C)CC[C@]2(C(=O)O[C@@H]3O[C@H](CO)[C@@H](O)[C@H](O)[C@H]3O)CC[C@]3(C)C(=CC[C@@H]4[C@@]5(C)CC[C@H](O[C@@H]6O[C@H](C(=O)O)[C@@H](O)[C@H](O)[C@H]6O[C@H]6OC[C@@H](O)[C@H](O)[C@H]6O)C(C)(C)[C@@H]5CC[C@]43C)[C@@H]2C1 [Pseudoginsenoside RT1] (compound dose: 10 uM),0.9758 ± 0.0023
9,CC(C)=CCC[C@](C)(O[C@@H]1O[C@H](CO)[C@@H](O)[C@H](O)[C@H]1O)[C@H]1CC[C@]2(C)[C@@H]1[C@H](O)C[C@@H]1[C@@]3(C)CC[C@H](O[C@@H]4O[C@H](CO)[C@@H](O)[C@H](O)[C@H]4O[C@@H]4O[C@H](CO)[C@@H](O)[C@H](O)[C@H]4O)C(C)(C)[C@@H]3CC[C@]12C [Ginsenoside Rd] (compound dose: 10 uM),1 ± 0.022
10,CC1=CC[C@@H](C(C)(C)O)CC1 [α terpineol (mixed)] (compound dose: 10 uM),0.977 ± 0.065
11,C[C@H]1[C@H](C)CC[C@]2(C(=O)O)CC[C@]3(C)C(=CC[C@@H]4[C@@]5(C)C[C@@H](O)[C@H](O)C(C)(C)[C@@H]5CC[C@]43C)[C@H]12 [Corosolic acid] (compound dose: 10 uM),1.07 ± 0.16
12,C=C1C(=O)O[C@H]2C[C@@H](C)[C@@H]3CCC(=O)[C@@]3(C)[C@@H](OC(C)=O)[C@H]12 [Ergolide] (compound dose: 10 uM),0.992 ± 0.072
13,CN1CCC[C@@H]1CC(=O)C[C@@H]1CCCN1C [Cuscohygrine] (compound dose: 10 uM),0.977 ± 0.14
14,CC(C)=CCCC(C)(OC1OC(CO)C(O)C(O)C1O)C1CCC2(C)C1C(O)CC1C3(C)CC(O)C(OC4OC(CO)C(O)C(O)C4OC4OC(CO)C(O)C(O)C4O)C(C)(C)C3CCC12C (stereo not drawn) [Gypenoside XLVI] (compound dose: 10 uM),1.03 ± 0.27
15,O=c1c(O)c(-c2ccc(O)cc2)oc2cc(O)cc(O)c12 [Kaempferol] (compound dose: 10 uM),0.969 ± 0.079
16,C/C1=C\[C@H]2C(=O)[C@@H](C)C[C@]2(O)C(=O)/C(C)=C/[C@@H]2[C@H](CC1)C2(C)C [jolkinol C] (compound dose: 10 uM),1.07 ± 0.041
17,C[C@@H]1O[C@@H](O[C@H]2[C@H](O)[C@@H](O)[C@H](OC[C@H]3O[C@@H](OC(=O)[C@]45CCC(C)(C)C[C@H]4C4=CC[C@@H]6[C@@]7(C)CC[C@H](O[C@@H]8OC[C@H](O)[C@H](O)[C@H]8O)[C@@](C)(CO)[C@@H]7CC[C@@]6(C)[C@]4(C)CC5)[C@H](O)[C@@H](O)[C@@H]3O)O[C@@H]2CO)[C@H](O)[C@H](O)[C@H]1O [Cauloside D] (compound dose: 10 uM),0.997 ± 0.083
18,CC1(C)CCC[C@](C)([C@H]2CC[C@]3(C)[C@@H]2[C@H](O)C[C@@H]2[C@@]4(C)CC[C@H](O)C(C)(C)[C@@H]4[C@@H](O)C[C@]23C)O1 [Panaxatriol] (compound dose: 10 uM),0.926 ± 0.025
19,"CCCCCCCCCC(=O)O[C@@H]1[C@@H](C)[C@@]2(O)[C@@H](C=C(COC(=O)Cc3ccc(O)c(OC)c3)C[C@]3(O)C(=O)C(C)=C[C@@H]23)[C@@H]2C(C)(C)[C@]12OC(=O)CCCCCCCCC [Phorbol 12,13-didecanoate 20-homovanillate] (compound dose: 10 uM)",1 ± 0.024
